# Many of the other results were omitted from the sample, so hits are more common in it than they were.
# Dicer processing: human Dicer pre-microRNA cleavage inhibition; cat-ELCCA pre-miR-21 Dicer processing, chemiluminescence; stronger effect = higher value; Q9UPY3; AID 1347074; actives 6% (n = 47,000); z-score at 25 µM; in the data active = z-score above about 3, passing the limit was not always enough;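 also: plate controls were vehicle for no effect and no enzyme for full effect; higher signal means more uncleaved substrate so more Dicer inhibition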
# * hit, by the source's call.
SMILES,Dicer processing
Cc1ccc(N=Cc2c(C)[nH]n(-c3ccc(C)cc3)c2=O)cc1,4*
Cn1cc(Cl)c(C(=O)Nc2ccncc2)n1,0.83
CCOc1ccc(S(=O)(=O)N2CCCN(S(=O)(=O)c3ccc(OCC)cc3)CC2)cc1,0.4
COc1ccc(-c2nc3cc(OC)c(OC)cc3c(=O)o2)cc1,2
FC(F)(F)c1nnc(Nc2ccc(Cl)cc2)s1,7.3*
CCn1c(C(O)c2ccc(N(C)C)cc2)nc2ccccc21 (configuration not stated),2.5
COC(=O)c1csc(S(=O)(=O)N2CCCC2)c1OC,-1.9
Cc1cccc(N=Nc2c(O)ccc3ccccc23)c1,2.2
COC(=O)c1ccc(/C=C/c2onc(C)c2[N+](=O)[O-])cc1,-2.1
COC(=O)c1ccc(N2C(=O)C3ON(c4ccccc4)C(c4ccc(OC)cc4OC)C3C2=O)cc1 (configuration not stated),-0.46
CCOc1ccc(N2CC(c3nc4ccccc4n3CC)CC2=O)cc1 (configuration not stated),2.9
S=c1[nH]c(=S)c2cc(Cl)ccc2[nH]1,2.7
CC(=O)NCCc1c(F)cccc1Cl,1.9
FC(F)(F)C1=CC(c2ccc(Br)cc2)=NCCN1,3.6*
CCOC(=O)c1c(CS(=O)(=O)c2ccccc2)n(C)c2cc(Br)c(O)cc12,1.4
Cc1ccc(C)c(C(Nc2ccccn2)c2ccc3cccnc3c2O)c1 (configuration not stated),9
O=c1oc2ccccc2n1Cc1cccc(Cl)c1,0.02
CC1CCc2c(sc3ncn(CC(=O)O)c(=O)c23)C1 (configuration not stated),2.9
O=C(Nc1ccc2ccccc2n1)c1ccc(Cl)cc1,1.2
CC1=C(C(=O)OC(C)C)C(c2cccc3ccccc23)C2=C(CCCC2=O)N1 (configuration not stated),2.8
O=C(O)c1cccc(N2C(=O)C3C4c5ccccc5C(c5ccccc54)C3C2=O)c1 (configuration not stated),0.43
COc1ccc(NC(=S)NCCCC2C=NNC2=O)cc1 (configuration not stated),0.41
O=C(Cn1cc(C(=O)c2ccco2)c2ccccc21)NCc1ccco1,-1.1
COc1ccc(-c2cc(-c3ccc(C)cc3)[nH]c(=S)c2C#N)cc1,0.56
CC1CN(C(=O)CSc2nc(-c3ccco3)cc(C(F)(F)F)n2)CC(C)O1 (configuration not stated),0.95
SMILES,Dicer processing
O=C1CCN=C(Nc2ccc(F)c(Cl)c2)S1,-1
N/C(=N\OC(=O)CCn1cccc(C(F)(F)F)c1=O)c1ccccc1,0.61
COc1cccc(N2C(=O)C3ON(c4ccccc4)C(c4ccccc4O)C3C2=O)c1 (configuration not stated),3.9*
CCOc1cccc(=O)c2c(C)n(-c3ccc(C(=O)O)cc3)c(C)c12,10*
O=C1C=C(NCCc2ccccc2)CC(c2ccco2)C1 (configuration not stated),5.7*
Cc1cc(OS(=O)(=O)CS(=O)(=O)Oc2ccc(Cl)c(C)c2)ccc1Cl,0.53
Cc1cc(C)c(-n2nnnc2SCc2c(F)cccc2Cl)c(C)c1,-0.97
Cc1cc2ncc(-c3ccnc(SCc4cccc(Cl)c4)n3)c(C)n2n1,0.37
O=C1CC(c2ccsc2)c2c(n[nH]c2-c2ccccc2)N1 (configuration not stated),0.3
CCc1ccc(CN(C(=O)c2oc3cc(C)ccc3c2C)C2CCS(=O)(=O)C2)cc1 (configuration not stated),0.89
CSc1ccc(C(Nc2ccccn2)c2ccc3ccc(C)nc3c2O)cc1 (configuration not stated),-0.44
O=c1c2c(nc(NCCO)n1-c1ccccc1)-c1ccccc1CC21CCCC1,4.1*
CC(C)c1ccc2nc(-c3ccc(N)cc3)[nH]c2c1,19*
CC(C#N)Oc1ccc(Cl)cc1Cl (configuration not stated),1.5
CC1Cc2ccccc2N1C(=O)c1cnn2c(C(F)F)cc(-c3ccccc3)nc12 (configuration not stated),-2.3
Cc1nc(-c2ccc(Cl)cc2)nc2sc(C(=O)c3ccccc3)c(C)c12,2.1
CCCCSc1nnc2c(n1)OC(C)=Nc1ccc(Br)cc1-2,1.3
COc1ccc(Nc2ncnc3ccccc23)cc1,6.2
CCc1ccccc1NNC(=O)CCc1ccccc1,-0.71
O=C(Cn1nnc(-c2ccccc2Oc2ccc(Cl)cc2Cl)n1)NNC(=S)Nc1cc(Cl)cc(Cl)c1,6.3*
COc1ccc(C2=NN3C(C2)c2cc(Cl)ccc2OC3c2cccnc2)cc1 (configuration not stated),2.7
CC(=O)OCc1cc(/C=N/N(C(C)=O)c2ccccc2)nn1-c1ccccc1,3.5*
O=C1CC(Cc2ccccc2)C(=O)N1c1cccc(Cl)c1 (configuration not stated),1.8
CCOC(=O)c1sc(/S(C)=N/C(=O)Nc2ccc(Cl)cc2)c2c1CCC=C2 (configuration not stated),-1.6
N#CC(=Nc1ccc(F)cc1)C1=C(O)c2ccccc2C1=O,0.82
